Source: PubChem
Lamin A splicing: modulators of lamin A splicing | HeLa LMNA splicing GFP/RFP minigene ratio, 48 h | Potency, µM (highest dose often 46.1 µM), without a hit: at the highest dose ratio change, negative = inhibition, most hits filed as inhibitors | 200,000 tested, 0.01% active; active = well fitted inhibition curve with a large enough effect in the signal ratio, with a control signal flat, not every such curve was filed as active; inconclusive = small, poorly fitted or top-dose-only effect, or effect the other way, or a change in a side signal; the % refers to the signal ratio; note: % is set by controls: 0 for no effect and ±100 for the full control effect
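Read-out is the ratio of GFP to DsRed2 object intensity, acquired by 488 nm laser-scanning cytometry on HeLa lamin A-EGFP minigene reporter cells. Compound incubation 48 hrs at 37 °C in Opti-MEM with 2% FBS; DMSO 0.5% final.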
JMJD2E inh: JMJD2E (human) inhibition | B2RXH2 | JMJD2E catalytic domain, FDH-coupled NADH fluorescence (FDH is formaldehyde dehydrogenase) | Potency, µM (series often up to 57.1 µM), for inactives: top-dose activity change, negative = inhibition, usual class: inhibitors | 230,000 tested, 1.6% active | AID 2147;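 note: 0% = wells with enzyme and -100% = buffer wells without enzyme; nearly all actives have a fitted effect of over 50% in size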
Target sequence (B2RXH2 1-337 limits assumed): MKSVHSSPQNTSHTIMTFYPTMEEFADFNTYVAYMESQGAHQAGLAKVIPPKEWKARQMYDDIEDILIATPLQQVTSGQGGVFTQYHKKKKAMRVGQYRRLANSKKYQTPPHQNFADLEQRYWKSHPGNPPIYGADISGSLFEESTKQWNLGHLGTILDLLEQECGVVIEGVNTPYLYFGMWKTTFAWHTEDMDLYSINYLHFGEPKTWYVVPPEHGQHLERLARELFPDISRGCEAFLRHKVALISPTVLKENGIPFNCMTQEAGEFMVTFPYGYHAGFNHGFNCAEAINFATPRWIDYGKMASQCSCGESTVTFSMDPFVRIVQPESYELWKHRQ
HttQ103 aggreg: reduces HttQ103-GFP aggregates in PC12 cells | PC12 HttQ103-GFP aggregates, Acumen cytometry, 40 h | 220,000 tested, 1.1% active | Potency, µM (top dose mostly 46.1 µM), without a hit: at the highest dose activity change, negative = inhibition, actives largely listed as inhibitors; active = well fitted curve in the direction sought with a large enough effect; inconclusive = small, poorly fitted or top-dose-only effect, or another doubt; inactive = no such curve, though single readings can be large; an effect the other way counts as inactive or inconclusive; note: % is set by controls: 0 for no effect and ±100 for the full control effect; nearly all actives have a fitted effect of over 60% in size
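Steps: seed 1500 PC12 HTTQ103-GFP cells/well; add tebufenozide, 100 nM final; add compound titration; add ATPLite reagent; quantify GFP aggregates by laser scanning cytometry.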
HTT cytoprotect: protects HTT-Q103 PC12 cells, measured by ATP | 230,000 tested, 0.14% active | AID 1471 | Potency, µM (doses to about 56.4 µM), inactives show cytoprotection (ATP increase), most hits filed as activators | PC12 HTT-Q103 induced, cytoprotection, ATP luminescence, 40 h; active = well fitted curve in the direction sought with a large enough effect; inconclusive = small, poorly fitted or top-dose-only effect, or another doubt; inactive = no such curve, though single readings can be large; an effect the other way counts as inactive or inconclusive; note: % of control where 0% means no effect; nearly all actives have a fitted effect of over 45% in size
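Cells were plated at 1500 per well in phenol red-free DMEM with 5% equine and 5% calf serum. Tebufenozide (100 nM final) and compounds were added, then ATPlite reagent, and luminescence was read.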
ALDH1A1 block: ALDH1A1 (human) enzyme inhibition; Purified ALDH1A1, NADH fluorescence, propionaldehyde substrate; Potency, µM (doses to about 75.3 µM), for inactives: at the top dose activity, negative = inhibition, most hits filed as inhibitors; 220,000 tested, 7.3% active;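 note: plate controls were no enzyme wells and a reference inhibitor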
HPGD block: HPGD (human) dehydrogenase inhibition; purified HPGD, NADH fluorescence kinetic, PGE2 substrate; Potency, µM, without a hit: at the top dose activity change, negative = inhibition, most hits filed as inhibitors; 150,000 tested, 4.3% active; note: % is set by controls: 0 for no effect and ±100 for the full control effect
Target sequence (P15428 whole entry, looked up): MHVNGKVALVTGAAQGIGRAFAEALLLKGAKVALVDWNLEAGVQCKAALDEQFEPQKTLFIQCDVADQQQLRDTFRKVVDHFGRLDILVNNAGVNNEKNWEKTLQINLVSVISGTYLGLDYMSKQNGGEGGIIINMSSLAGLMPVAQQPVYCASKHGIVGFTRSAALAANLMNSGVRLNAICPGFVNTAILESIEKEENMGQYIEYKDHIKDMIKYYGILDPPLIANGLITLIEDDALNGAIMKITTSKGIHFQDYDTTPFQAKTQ
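NADH formation kinetics: reaction with 30 uM PGE2 and 1 mM NAD+ (final), 20 nM enzyme, Tris-HCl pH 8 with Tween 20, after 15 min compound preincubation at room temperature. Fluorescence change, last versus first of five reads.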
Numbers without * were called inactive; ? = inconclusive; · = not tested or not shown; ! = repeats disagree; [ ] = remark or other dose. A selection: hits, their analogues and other compounds. The true share with any hit is near 9.2%. Unless noted, calls come from the whole dose curve; as a rule, active = well fitted inhibition curve with a large enough effect (not every such curve was filed as active); inconclusive = small, poorly fitted or top-dose-only effect, or another doubt; inactive = no such curve, though single readings can be large or run the other way. Potency is the fitted concentration of half-maximal effect.

SMILES	Lamin A splicing	JMJD2E inh	HttQ103 aggreg	HTT cytoprotect	ALDH1A1 block	HPGD block
CC1=C/C(=N\NC(=O)c2ccc(O)cc2)CC1	-5%	-3%	?	7%[10 µM]	3%	·
Cc1ccc(-n2nnnc2C(Cl)(Cl)c2nnnn2-c2ccc(C)cc2)cc1	-6%	1%	?	-42%	1.3µM*	3.5µM*
COc1ccc(OC)c(S(=O)(=O)NCCc2sc(-c3ccc(C)cc3)nc2C)c1	5%[46 µM]	·	·	·	·	·
Cc1cccc(NS(=O)(=O)c2ccc(C3CCCCC3)cc2)c1	?	-2%	11µM*	-57%	-4%	4%
COc1ccccc1N1CCN(C(c2cc3cc(C)ccc3[nH]c2=O)c2nnnn2C2CCCC2)CC1 (configuration not stated)	4%	-11%	-6%	-29%[10 µM]	14µM*	-3%
CNC(=O)c1ccc(Nc2nnc(-c3ccc(C)c(S(=O)(=O)NCC4CCCO4)c3)c3ccccc23)cc1 (configuration not stated)	-21%	-4%	20%	39%[10 µM]	?	25µM*
Cc1ccccc1C1C(C#N)=C2N=C(N)c3c(sc4c3CCCCC4)N2C2=C1C(=O)CCC2 (configuration not stated)	?	0%	28%	-29%	2.2µM*	-11%
C=CCn1c(SCC(=O)c2cccs2)nc2sc(CC)cc2c1=O	?	2%	?	-18%	3.5µM*	-16%
O=C(Nc1cccc(F)c1)N1CC[C@@]2(CCCN(C(=O)c3cnccn3)C2)C1	·	·	·	-10%	2%	-4%
CC(=O)Nc1cccc(C(=O)/C=C/c2ccco2)c1	-13%	?	18%	-10%	10µM*	?
Cc1ccc(Cl)cc1NC(=O)CSC1=Nc2ccccc2C2=NC(Cc3ccccc3)C(=O)N12 (configuration not stated)	-2%[46 µM]	·	·	·	·	·
CCC(OC(=O)c1nsc(Cl)c1Cl)C(=O)NC(C)(C)C (configuration not stated)	4%[46 µM]	0%	-1%	2%	-2%	·
Cc1cc(C(=O)N/N=C/c2cc(Br)ccc2OC(=O)c2ccc(Br)cc2)n[nH]1	?	-10%	10µM*	29%[10 µM]	24%	-6%
CN(Cc1nc(-c2cccnc2)no1)S(=O)(=O)c1ccc2ccccc2c1	?	0%	-13%	9%	-1%	-28%
COc1cccc(C2C3=C(N=c4s/c(=C\c5cccc(O)c5)c(=O)n42)c2ccccc2CC3)c1OC (configuration not stated)	?	-20%	-9%	10%[10 µM]	-7%	-14%
Cc1ccc(C2CC(=O)Oc3cc(C)c(Cl)c(C)c32)cc1 (configuration not stated)	·	·	·	-80%	-13%	-16%
OC[C@@H]1O[C@H](O)[C@@H](Cl)[C@H](O)[C@@H]1O	·	·	·	-14%[1.9 µM]	·	·
Cn1nnnc1SCCCNCc1ccc(-c2ccc(F)c(Cl)c2)o1	0%[46 µM]	·	·	·	·	·
CCN(CC)c1ccc(NC(=O)c2ccccc2Br)cc1S(=O)(=O)Nc1ccccc1OC	?	-24%	28%	32%[10 µM]	1.6µM*	2.2µM*
C=Cc1ccc(C=C)cc1	·	·	·	0%	14µM*	-4%
CCCc1c(OCC(O)COc2ccc3c(=O)cc(C(=O)O)oc3c2CCC)ccc(C(C)=O)c1O (configuration not stated)	·	·	·	-3%	-11%	18µM*
Cc1cccc(-c2nnc(SCC#N)n2-c2cccc(Cl)c2)c1	-3%	-5%	4%	8%[1.9 µM]	?	-10%
COc1ccccc1/C=C\C=N\n1c(C2CCCCC2)n[nH]c1=S	-2%[0.0737 µM]	?	?	-49%[10 µM]	?	14µM*
O=C1/C(=C/c2cccnc2)SC(=S)N1CC1CCCO1 (configuration not stated)	-11%[46 µM]	-8%	13%	2%[10 µM]	5µM*	·
O=C(c1ccco1)N1CCN(c2ncnc3c2nnn3Cc2ccccc2Cl)CC1	?	11%	-16%	12%[10 µM]	?	35µM*
SMILES	Lamin A splicing	JMJD2E inh	HttQ103 aggreg	HTT cytoprotect	ALDH1A1 block	HPGD block
Cc1cc(C(=O)N/N=C/c2cc(Br)cc(Br)c2OC(=O)c2cccc(F)c2)n[nH]1	88%[46 µM]	11%	-4%[9.22 µM]	14%[10 µM]	2%	·
O=C(N/N=C/c1ccc(OCc2ccccc2)cc1)c1cc[n+](Cc2ccccc2)cc1	-12%	32µM*	-8%	14%[10 µM]	-14%	·
Cc1ccccc1OCc1nnc(SCc2cc(=O)[nH]c3ccccc23)n1-c1ccccc1	-9%	-2%	-1%	43%[10 µM]	-3%	-10%
CCCc1cc(=O)[nH]c(SCCCCN2C(=O)c3ccccc3C2=O)n1	·	-1%	9%	5%[10 µM]	?	·
O=C(CSc1nnc(SCc2cccc3ccccc23)s1)N/N=C/C=C/c1ccccc1[N+](=O)[O-]	-1%	-3%	22%	11%[10 µM]	-2%	-13%
O=c1[nH]nc(SCCS(=O)(=O)c2ccc(F)cc2)n1-c1ccc2c(c1)OCCO2	·	4%	-8%[9.22 µM]	41%[10 µM]	20µM*	·
Cc1ccc(S(=O)(=O)NC2CCCc3ccccc32)cc1C (configuration not stated)	4%	-4%	?	11%[10 µM]	10µM*	-21%
CCC1(C)CC2(CCCN(CCC(=O)c3ccccc3)C2)CCO1 (configuration not stated)	-33%[9.22 µM]	5%	-1%	1%	0.71µM*	·
Cn1c(SCC(=O)Nc2ccc3nc(SCC(=O)NC4CC4)sc3c2)nnc1-c1ccccc1	-12%	-1%	-1%	-2%[10 µM]	10µM*	3.5µM*
COc1ccc(NS(=O)(=O)c2cccc(NC(=O)c3ccc(Cl)nc3)c2)cc1	-11%[46 µM]	-3%	2.5µM*	14%[10 µM]	14%	·
O=c1cc(CN2CCN(C/C=C/c3ccccc3)CC2)c2cc(O)ccc2o1	?	-10%	-1%	-19%	32µM*	-15%
CC(C)(C)NC(=O)C(c1ccncc1)N(C(=O)c1csnn1)C1CC1 (configuration not stated)	-2%	-1%	23%	6%	10µM*	-6%
COc1ccc(Cn2c(SCC(=O)NCc3ccco3)nc3ccsc3c2=O)cc1	-6%	-7%	16%	-14%[10 µM]	-2%	-6%
Cc1ccc(C)n1-c1nc(=S)[nH][nH]1	-1%	?	14%	-6%	25µM*	16µM*
